From PubChem BioAssay AID1851 (National Center for Advancing Translational Sciences (NCATS), 2009)
Several values for one entry are separate records, joined by “and”; a condition that tells them apart may be missing. Equal entries are not always repeated. The whole screen tested about 16,000 compounds, of which about 5,700 (36%) were called active. Roughly 24% stayed inconclusive and do not appear here. The call rests on the fitted dose curve; in most records, active means well fitted curve in the direction sought with a large enough effect; inconclusive means small, poorly fitted or top-dose-only effect, or effect the other way; inactive means no such curve, though single readings can be large or run the other way. Some of the results follow.

Biological target: Cytochrome P450 1A2 (Homo sapiens) (UniProt P05177)
Assay: Cytochrome panel assay with activity outcomes
Details: recombinant CYP, pro-luciferin dealkylation, luminescence, p450-cyp1a2; series mostly up to 57.1 µM; activity, negative = inhibition: at the top concentration
On the % scale 0 is the no-effect control and ±100 the full control effect.

Sequence of Cytochrome P450 1A2 (Homo sapiens) (P05177 whole entry, looked up): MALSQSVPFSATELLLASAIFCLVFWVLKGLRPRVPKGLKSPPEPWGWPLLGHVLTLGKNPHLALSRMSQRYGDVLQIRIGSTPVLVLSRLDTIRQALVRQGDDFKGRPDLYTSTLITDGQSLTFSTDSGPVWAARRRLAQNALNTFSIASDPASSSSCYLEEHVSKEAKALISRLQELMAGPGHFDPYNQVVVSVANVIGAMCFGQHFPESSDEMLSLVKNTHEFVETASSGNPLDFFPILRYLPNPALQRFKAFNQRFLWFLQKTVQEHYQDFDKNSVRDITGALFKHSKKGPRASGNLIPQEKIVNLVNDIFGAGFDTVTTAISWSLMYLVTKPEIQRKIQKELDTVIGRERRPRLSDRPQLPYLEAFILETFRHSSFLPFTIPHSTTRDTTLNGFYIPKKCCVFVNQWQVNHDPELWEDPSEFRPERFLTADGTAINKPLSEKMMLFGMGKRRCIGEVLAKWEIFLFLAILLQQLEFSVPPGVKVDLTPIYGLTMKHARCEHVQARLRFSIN

AC50, active:
CCNc1ncc2nc(-c3ccc(F)cc3)c(=O)n(C[C@H]3CCCO3)c2n1 1.26 µM, Cc1noc(C)c1-c1nccc(Nc2ccc(F)cc2)n1 0.398 µM, COc1ccc2[nH]cc(CCNc3nc(-c4ccc(C(=O)N(C)C)cc4)nc4ccccc34)c2c1 15.8 µM, Cn1cccc1C(=O)C(=O)Nc1cccc(Cl)c1Cl 17.8 µM, COc1cc(-c2nc3ccccn3c2/N=C/c2ccccc2)ccc1O 3.16 µM, O=C(Nc1cccc(Cl)c1Cl)c1snnc1-c1ccccc1 1.26 µM, COc1ccc(N2C(=O)CC(S/C(N)=N/N=C(\C)c3cccs3)C2=O)cc1 (centres undefined) 2.51 µM, COc1ccc([N+](=O)[O-])cc1NC(=O)CC(C)c1ccccc1 (centres undefined) 5.01 µM, Cc1ccccc1-c1cncnc1NCc1ccccc1 12.6 µM, CCCc1nnc(NC(=O)c2cccs2)s1 0.631 µM, Cc1ccccc1-c1nc(NC2CC2)c2ccccc2n1 0.501 µM, N#Cc1ccccc1NC(=O)Nc1cccs1 7.08 µM, O=[N+]([O-])c1ccc(Cl)c(CNc2ncnc3c2ncn3[C@@H]2CCCCO2)c1 5.01 µM, CC(C)NC(=O)c1ccc(-c2cccc(C(F)(F)F)c2)o1 0.398 µM, CC(=O)Nc1c(C)nn(-c2ccc(C)c(C)c2)c1C 14.1 µM, O=C(OC[C@@H](O)CO)c1ccccc1Nc1ccnc2cc(Cl)ccc12 5.01 µM, N=c1n(CCN2CCOCC2)c2ccccc2n1CC(=O)c1ccc(Cl)c(Cl)c1 1.26 µM, O=c1cnc2cnc(Nc3ccccc3)nc2n1Cc1cccs1 1 µM, COc1cccc(-c2nnc3sc(-c4ccc(C)cc4)nn23)c1 7.08 µM, Cc1cc(NC(=O)C2CCCCC2)nc2c1c(=O)oc1ccccc12 3.16 µM, Cn1c(C(=O)N2COCC2(C)C)cc2c(=O)n3ccccc3nc21 6.31 µM, COc1ccc(-c2nc3c([nH]2)c(=O)n(C)c(=O)n3C)c(OC)c1 2 µM, COc1ccccc1C(=O)O/N=C1/CCCc2c1ccc(OC)c2[N+](=O)[O-] 0.447 µM, O=S(=O)(NCc1cc(-c2ccccc2Cl)no1)c1ccccc1 7.08 µM, COc1ccc2[nH]cc(CCNc3ncncc3-c3ccccc3OC)c2c1 2.51 µM, CN(C)Cc1ccccc1-c1ccc2ncnc(N(C)C)c2c1 12.6 µM, Cc1ccc(OC[C@H](O)[C@H](C)NC(C)C)c2c1CCC2 1.58 µM and 398 nM, COc1cc2c(cc1OC)CN(C(=S)Nc1ccccc1)CC2 12.6 µM, COc1ccc(CNc2ccnc(-c3ccc(N(C)C)cc3)n2)c(OC)c1 3.16 µM, O=C(/C=C/c1ccc(Cl)cc1)NCCSc1ccccc1 1.58 µM, FC(F)(F)c1cc(-c2ccco2)nc(NCCc2ccccc2)n1 2.82 µM, CNc1ccnc(-c2ccccc2OC)n1 5.01 µM, c1ccc(-c2noc(CSc3nnnn3C3CCCCC3)n2)cc1 2.24 µM, CCn1c(SCC(=O)Nc2nc3ccc(C)cc3s2)nc2c(c1=O)SC(C)C2 (centres undefined) 1.58 µM, O=[N+]([O-])c1ccc(C2=Nn3c(nnc3-c3ccc(Cl)cc3)SC2)o1 0.158 µM, CN(C)c1ncnc2ccc(-c3cccnc3)cc12 0.2 µM, CC(=O)c1sc(N)c(C(=O)OC(C)C)c1C 3.55 µM, Cc1nc(Sc2ccccc2)c(C#N)cc1-c1ccccc1 1.26 µM, Cc1ccc(CC(=O)N2CCN(c3cccc(C(F)(F)F)c3)CC2)cc1 31.6 µM, COCCn1c(=O)c(C)nc2cnc(Oc3cccc(Cl)c3)nc21 12.6 µM, N#C[C@H](Cc1ccc(O)cc1)c1ccc(O)cc1 12.6 µM, COc1ccc(-c2nn3cnnc3s2)cc1OC 20 µM, CN(C)S(=O)(=O)c1cccc(NC(=O)COC(=O)c2ccc(Br)o2)c1 14.1 µM, CCCCNC(=O)Cc1coc2ccc3ccccc3c12 4.47 µM

AC50, inactive:
O=C(CCC1CCCCC1)Nc1c2c(nn1-c1ccc(F)cc1)CS(=O)(=O)C2, O=C(Cn1c(SCC(=O)N2CCc3ccccc3C2)nc2ccccc21)NC1CCCC1, CC[C@]1(C)CC(=O)NC1=O

activity, negative = inhibition, inactive:
COC(=O)[C@@]1(Cc2ccccc2)[C@H]2c3cc(C(=O)N4CCCC4)n(Cc4ccc(C(F)(F)F)nc4)c3C[C@H]2CN1C(=O)c1ccccc1 -10.8%, O=C(CN(c1ccccc1)S(=O)(=O)c1ccccc1)NCCSCc1ccco1 -14.5%, CCOc1ccccc1Oc1c(C)oc2cc(OC(=O)c3ccco3)ccc2c1=O -30%, C=CC[C@@H]1C=C[C@H](ON=C(C)C)[C@H](CO)O1 3.87% [at 11.4 µM], CC(=O)Nc1ccc2nc(C3CCCCC3)[nH]c2c1 -30%, Cc1ccc(-n2ncc3c2ncn2nc(-c4ccco4)nc32)c(C)c1 -23.9%, CCOc1ccc(N2C(=O)/C(=C/c3cc(OC)c(OC)c(OC)c3)N(CC(=O)OC)C2=S)cc1 12.3%, NC(=O)c1nnn(Cc2cc(Cl)c(C(=O)c3ccc(Cl)cc3)c(Cl)c2)c1N -2.19% [at 2.29 µM], COc1ccc(C[C@@H]2c3cc(OC)c(OC)cc3CC[N@+]2(C)CCC(=O)OCCCCCOC(=O)CC[N@@+]2(C)CCc3cc(OC)c(OC)cc3[C@H]2Cc2ccc(OC)c(OC)c2)cc1OC 0.265% [at 25.6 µM], COc1ccc(CC(=O)NCCN2CCCC2)cc1 -9.19%, CCOc1ccc(-n2c(=O)[nH]cc(C(=O)N3CCCc4ccccc43)c2=O)cc1 -5.33%, CN/C(=C\[N+](=O)[O-])NCCSCc1csc(CN(C)C)n1 -4.81% [at 25.6 µM], CCOC(=O)N1CCN(C(=O)c2ccc(NC(C)=O)cc2)CC1 6.91%, Nc1nc(N)[n+]([O-])c(N)c1NCO -6.17% [at 11.4 µM], CCc1cccc2c(C=C(C#N)C#N)cn(CC(=O)N3CCCC3)c12 -0.488%, O=C(O)/C=C\c1cnc[nH]1 -4.95%, Cc1ccc(S(=O)(=O)CC(O)CN2CCCC2=O)cc1 (centres undefined) -1.65%, C#CCCCO/N=C1/C[C@@H](O)[C@@H](O)[C@@H]2[C@@H]3C(=O)N(CC)C(=O)[C@H]3CC[C@H]12 -27.8% [at 11.4 µM], NCCCc1c(-c2ccccc2)nc(N)[nH]c1=O 9.63% [at 11.4 µM], COc1cccc([C@@H]2Oc3ccc(OC)cc3/C(=N/OC[C@@H](C)[C@H](OCc3ccccc3)C(C)C)[C@@H]2O)c1 -6.71% [at 11.4 µM], CS(=O)(=O)N1CCC2(CCN(C(c3ccccc3)c3ccccc3)CC2)CC1 7.27%, NS(=O)(=O)c1cc(C(=O)O)c(O)c2ccccc12 -19.2% [at 11.4 µM], CC(C)NC(=O)N1CC[C@@]2(CCCN(S(C)(=O)=O)C2)C1 -17.1%, CN(C)CCN1C(=O)C(O)=C(C(=O)c2cc3ccccc3o2)C1c1cccc(Br)c1 (centres undefined) -14.6%, CS(=O)(=O)N1CCC2(CC1)CN(C(=O)Nc1ccccc1)C2 -2.21%, CC(C)(C)NC[C@H](O)COc1cccc2c1CCC(=O)N2 -7.62% [at 25.6 µM], CC(=O)OC[C@@H]1O[C@@H](O/N=C2/C[C@@H](O)[C@@H](O)[C@@H]3[C@@H]4C(=O)N(C5CCCCC5)C(=O)[C@H]4CC[C@@H]23)[C@H](OC(C)=O)[C@H](OC(C)=O)[C@@H]1OC(C)=O 0.189% [at 11.4 µM], COc1ccc(CC(=O)NC(=S)Nc2ccc(S(=O)(=O)NC(C)(C)C)cc2)cc1 -21.8%, CCC(=O)NC(=S)Nc1ccc(S(=O)(=O)NC(C)=O)cc1 23.7%, Cc1ccc(NC(=O)C2C3CCCC2C3c2ccccc2)cc1C (centres undefined) -18.6%, Cc1cccc(N2CCN(c3ccc(NC(=O)/C=C(/C(=O)O)c4ccccc4)cc3)CC2)c1 -8.21%, CO[C@@H]1COC(=O)[C@H]2CCCN2C(=O)[C@@H](C)COC(=O)C/C=C\[C@H]1C 1.25% [at 11.4 µM], Cc1ccc(S(=O)(=O)NCC(=O)N(CC(=O)NCc2ccco2)Cc2cccs2)cc1 -6.41%, CCOC(=O)N1CCN(C(=O)CNS(=O)(=O)c2cccs2)CC1 -12.2%, CCc1nnc(NC(=O)CCC(=O)N2CCN(c3ccccn3)CC2)s1 4.36%, O=S(=O)(c1ccccc1)N1CN2CN(C1)CN(S(=O)(=O)c1ccccc1)C2 -14.9% [at 11.4 µM], CN(C)Cc1cc(C(C)(C)C)ccc1-c1ccc(C(C)(C)C)cc1CN(C)C -17.9% [at 2.29 µM], CC(CC(=O)O)CC(=O)Nc1ccc(S(N)(=O)=O)cc1 (centres undefined) -2.49%, COC(=O)C/C=C\[C@@H](C)[C@@H](/C=N\OC[C@@H]1O[C@H](c2ccccc2)C=C[C@@H]1Oc1ccc(OC)cc1)NS(=O)(=O)c1ccc(C)cc1 -1.03% [at 11.4 µM], CO[C@H]1COC(=O)CCC[C@@H](C)[C@H](OC)COC(=O)[C@H]2CCCN2C(=O)C/C=C\[C@@H]1C -4.29% [at 11.4 µM], C[C@@H]1O[C@H](O[C@@H]2[C@H](C)O[C@H](O[C@@H]3[C@H](C)O[C@H](O[C@H]4CC[C@]5(C)[C@@H](CC[C@@H]6[C@H]5C[C@@H](O)[C@]5(C)[C@@H](C7=CC(=O)OC7)CC[C@]65O)C4)C[C@@H]3O)C[C@@H]2O)C[C@H](O)[C@@H]1O 2.93% [at 25.6 µM], O=S(=O)(c1ccccc1)c1cnn2c(C(F)(F)F)cc(-c3ccccc3)nc12 -26.3%
